Laboratory results: PubChem BioAssay
For some of these results: Measured potencies and affinities stand elsewhere. Active and inactive are the calls of the source.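 How the source made its calls, unless noted: active means primary screen active and over 50% activation in each of two duplicate runs; inactive means the rest.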

Assays:
[1] = test system: TRPC4 beta (transient receptor potential cation channel C4), mouse; experiment: activators of mouse TRPC4 channel, confirmation, cell-based, Fluo4 calcium, HEK293 TRPC4beta/mu-opioid, duplicates, 10 µM (AID 2426;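 active means fluorescence ratio normalized to control raised more than 50% in primary screen plus both repeat runs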); conditions: Fluo4 calcium fluorescence, at 10 µM; stronger effect = higher value
[2] = test system: transient receptor potential cation channel C4 beta (TRPC4), mouse; experiment: activators of mouse TRPC4 channel, confirmation, cell-based, second round, Fluo4, HEK293 TRPC4beta/mu-opioid, 1 µM (AID 2461); conditions: Fluo4 calcium fluorescence, at 1 µM; stronger effect = higher value
[3] = test system: TRPC4 (transient receptor potential cation channel C4 beta), mouse; experiment: positive allosteric modulators of mouse TRPC4, confirmation, cell-based, second round, Fluo-4, HEK293 TRPC4beta/mu-opioid, 1 µM (AID 2554;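 active means primary screen hit whose fluorescence ratio, in both repeats, exceeds the weak agonist control mean by 3 SD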); conditions: DAMGO EC20, Fluo-4 calcium flux, at 1 µM; stronger effect = higher value
[4] = test system: TRPC4 beta (transient receptor potential cation channel C4), mouse; experiment: positive allosteric modulators of mouse TRPC4, confirmation, cell-based, Fluo-4, HEK293 TRPC4beta/mu-opioid (AID 2555;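 active means primary screen hit whose calcium fluorescence ratio, in both repeats, exceeds the weak agonist control mean by 3 SD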); conditions: DAMGO EC20, Fluo-4 calcium flux, at 10 µM; stronger effect = higher value
[5] = target: Short transient receptor potential channel 4 (Mus musculus) (UniProt Q9QUQ5); experiment: inhibitors of mouse TRPC4 channel, confirmation, cell-based, Fluo4, HEK293 TRPC4beta/mu-opioid (AID 2636;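 active means calcium signal cut by more than 3 SD below the full-agonist control yet still positive, in both repeats and the earlier primary screen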); conditions: DAMGO, Fluo4 calcium flux, at 10 µM; stronger effect = higher value
Short transient receptor potential channel 4 (Mus musculus), sequence (Q9QUQ5 whole entry, looked up): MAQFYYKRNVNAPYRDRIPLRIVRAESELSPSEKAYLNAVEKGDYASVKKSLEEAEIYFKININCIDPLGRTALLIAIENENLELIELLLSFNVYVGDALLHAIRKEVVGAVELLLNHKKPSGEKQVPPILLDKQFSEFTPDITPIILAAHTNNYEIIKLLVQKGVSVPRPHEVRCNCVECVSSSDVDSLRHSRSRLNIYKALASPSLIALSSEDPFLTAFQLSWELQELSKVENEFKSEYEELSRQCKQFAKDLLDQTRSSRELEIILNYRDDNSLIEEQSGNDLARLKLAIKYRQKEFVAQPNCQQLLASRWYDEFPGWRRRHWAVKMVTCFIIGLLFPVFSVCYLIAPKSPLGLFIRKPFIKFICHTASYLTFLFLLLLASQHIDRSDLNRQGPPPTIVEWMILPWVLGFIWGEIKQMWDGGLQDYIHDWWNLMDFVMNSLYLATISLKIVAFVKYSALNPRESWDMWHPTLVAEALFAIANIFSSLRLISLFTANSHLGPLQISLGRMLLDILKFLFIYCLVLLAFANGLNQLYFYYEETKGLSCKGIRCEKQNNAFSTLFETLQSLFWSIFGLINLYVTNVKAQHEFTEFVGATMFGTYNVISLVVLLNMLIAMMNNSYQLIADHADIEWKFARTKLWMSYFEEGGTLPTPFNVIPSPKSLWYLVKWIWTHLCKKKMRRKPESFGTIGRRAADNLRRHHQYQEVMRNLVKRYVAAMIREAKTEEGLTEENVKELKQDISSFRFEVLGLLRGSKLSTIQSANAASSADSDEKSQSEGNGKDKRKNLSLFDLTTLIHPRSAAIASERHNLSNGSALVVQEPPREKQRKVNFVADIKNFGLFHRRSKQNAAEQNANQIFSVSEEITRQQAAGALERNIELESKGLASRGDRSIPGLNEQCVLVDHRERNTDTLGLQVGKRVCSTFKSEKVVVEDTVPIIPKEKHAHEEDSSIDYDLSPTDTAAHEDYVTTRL

[6] = target: Short transient receptor potential channel 4 (Mus musculus) (UniProt Q9QUQ5); experiment: inhibitors of mouse TRPC4 channel, confirmation, cell-based, second round, Fluo4, HEK293 TRPC4beta/mu-opioid, 1 µM (AID 2637;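 active means calcium signal ratio cut to more than 3 SD under the fully stimulated control mean yet still positive, in both repeats and the primary screen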;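 on inhibition: percent of integrated ratio relative to wells lacking test compound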); conditions: Fluo4 calcium flux, DAMGO, at 1 µM; stronger effect = higher value
[7] = target: Short transient receptor potential channel 4 (Mus musculus) (UniProt Q9QUQ5); experiment: mouse TRPC4 channel activators, dose response, cell-based, HEK293 TRPC4/mu-opioid, Fluo-4 calcium (AID 434937;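 active means primary screen activator hit with a dose response curve and TRPC4 channel activation at any tested dose; inactive means no activation, no dose response, or not a primary hit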)
[8] = target: Short transient receptor potential channel 4 (Mus musculus) (UniProt Q9QUQ5); experiment: TRPC4 positive allosteric modulators, dose response, cell-based, HEK293 TRPC4/mu-opioid, Fluo-4 calcium, EC20 DAMGO (AID 434941;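 active means earlier screen potentiator hit that boosts the TRPC4 ion channel at some dose, with a dose response; inactive means no potentiation, no dose response, or not a prior hit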;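 further: calcium entry triggered by an EC20 dose of DAMGO at the co-expressed mu-opioid receptor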)
[9] = target: Short transient receptor potential channel 6 (Mus musculus) (UniProt Q61143); experiment: inhibition of mouse TRPC6 channel, confirmation, selectivity assay for TRPC4 inhibitor project, cell-based, HEK293, membrane potential dye, duplicate (AID 434948;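 active means active in primary screen and both duplicates, each dropping signal beyond three positive-control SD with fluorescence still positive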); conditions: HEK293 TRPC6, membrane potential dye fluorescence, at 10 µM, stimulated with maximal-effect acetylcholine; stronger effect = higher value
Short transient receptor potential channel 6 (Mus musculus), sequence (Q61143 whole entry, looked up): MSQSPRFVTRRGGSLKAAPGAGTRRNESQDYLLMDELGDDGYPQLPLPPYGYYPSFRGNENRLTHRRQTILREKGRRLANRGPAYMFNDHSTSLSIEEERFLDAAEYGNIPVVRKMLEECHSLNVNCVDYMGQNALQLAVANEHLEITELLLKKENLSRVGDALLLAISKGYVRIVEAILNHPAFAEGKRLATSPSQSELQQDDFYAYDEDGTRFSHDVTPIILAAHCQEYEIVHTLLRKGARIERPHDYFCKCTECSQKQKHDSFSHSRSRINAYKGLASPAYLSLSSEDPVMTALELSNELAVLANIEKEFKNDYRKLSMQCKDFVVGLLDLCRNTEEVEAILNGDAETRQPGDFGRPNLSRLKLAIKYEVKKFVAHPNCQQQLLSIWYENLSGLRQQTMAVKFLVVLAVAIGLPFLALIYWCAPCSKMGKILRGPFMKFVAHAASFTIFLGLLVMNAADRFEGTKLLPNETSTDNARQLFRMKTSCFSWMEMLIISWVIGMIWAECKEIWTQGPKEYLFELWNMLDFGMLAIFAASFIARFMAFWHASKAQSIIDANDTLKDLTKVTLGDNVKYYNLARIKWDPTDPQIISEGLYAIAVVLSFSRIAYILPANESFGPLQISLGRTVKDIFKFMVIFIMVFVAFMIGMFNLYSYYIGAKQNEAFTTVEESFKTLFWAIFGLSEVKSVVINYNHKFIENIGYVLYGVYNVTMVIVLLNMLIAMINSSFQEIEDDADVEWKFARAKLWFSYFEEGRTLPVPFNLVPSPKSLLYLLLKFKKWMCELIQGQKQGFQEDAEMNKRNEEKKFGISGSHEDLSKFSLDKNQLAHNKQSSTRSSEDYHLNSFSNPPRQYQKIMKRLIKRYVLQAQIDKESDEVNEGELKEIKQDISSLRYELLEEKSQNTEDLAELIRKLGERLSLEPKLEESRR

[10] = target: Short transient receptor potential channel 6 (Mus musculus) (UniProt Q61143); experiment: activation of mouse TRPC6 channel, confirmation, selectivity assay for TRPC4 activator project, cell-based, HEK293, membrane potential dye, duplicate (AID 434950;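 active means membrane potential signal rise above negative control mean plus 3 SD in both duplicates, also active in the earlier TRPC4 screen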;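 on activation: 0% = buffer only wells and 100% = acetylcholine maximal-effect wells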); conditions: HEK293 TRPC6, membrane potential fluorescence, at 10 µM; stronger effect = higher value
[11] = target: Short transient receptor potential channel 6 (Mus musculus) (UniProt Q61143); experiment: TRPC6 potentiation by TRPC4 potentiator hits, confirmation, selectivity assay for TRPC4 potentiator project, HEK293 cells, membrane potential dye, duplicate (AID 434952;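 active means compound raising the membrane signal above positive-control mean plus 3 SD in both repeats, and a primary screen hit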); conditions: HEK293 TRPC6, membrane potential dye fluorescence, at 10 µM, maximal acetylcholine added after compound; stronger effect = higher value
[12] = target: Short transient receptor potential channel 4 (Mus musculus) (UniProt Q9QUQ5); experiment: calcium flux activators in TRPC4/5HT1a cells, counter-screen for TRPC4 activator project, cell-based, second counter screen, HEK293 TRPC4/5HT1a, Fluo-4 (AID 434977;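 active means calcium signal rise above buffer-control mean plus 5 SD in both duplicates, and also a hit in the primary screen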); conditions: Fluo-4 calcium flux, at 10 µM; stronger effect = higher value
[13] = calcium flux inhibitors in TRPC4/5HT1a cells, confirmation, counter-screen for TRPC4 inhibitor project, cell-based, second counter screen, HEK293 TRPC4/5HT1a, Fluo-4 (AID 434978;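 active means primary screen active whose calcium signal fell more than 3 SD beyond the full-serotonin control mean in both duplicate plates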;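 on outcome: serotonin given first at submaximal then at maximal dose after compound preincubation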); conditions: Fluo-4 calcium flux, at 10 µM, serotonin added to trigger calcium flux; stronger effect = higher value
[14] = test system: TRPC4 (mouse), co-expressed with 5HT1a in HEK293; experiment: calcium flux potentiators in TRPC4/5HT1a cells, confirmation, counter-screen for TRPC4 potentiator project, cell-based, second counter screen, HEK293 TRPC4/5HT1a, Fluo-4 (AID 434979;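 active means signal rise over 3 SD above mean of control wells given weak agonist, in both repeats and first screen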); conditions: Fluo-4 calcium flux, at 10 µM, serotonin added at its EC20 dose; stronger effect = higher value
[15] = calcium flux activation in mu-opioid HEK293 cells, confirmation, counter-screen for TRPC4 activator project, cell-based, HEK293 mu-opioid receptor line (AID 449723;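 active means hit in primary screen, with calcium signal over 5 SD above buffer well mean in both duplicates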;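 further: counter screen cells carry the mu-opioid receptor alone and lack TRPC4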); conditions: Fluo-4 calcium fluorescence, at 10 µM; stronger effect = higher value
[16] = calcium flux enhancement in mu-opioid HEK293 cells, confirmation, counter-screen for TRPC4 allosteric potentiator project, cell-based, HEK293 mu-opioid receptor line (AID 449724;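 active means calcium signal rise more than 3 SD above the low-dose agonist control mean, in both duplicate plates and the primary screen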); conditions: Fluo-4 calcium flux, at 10 µM, compound added before EC20 DAMGO stimulus; stronger effect = higher value

Cc1cc(/C=C2/C(=N)N3C(=NC2=O)SN=C3S(C)(=O)=O)c(C)n1-c1ccccc1F
inactive: outcome [1] | outcome [2] | outcome [3] | outcome [4] | outcome [5] | outcome [6] | outcome [7] | outcome [8] | outcome [9] | outcome [10] | outcome [11] | outcome [12] | outcome [13] | outcome [14] | outcome [15] | outcome [16]

CCCOc1cccc(C(=O)NCCNC(=O)c2ccco2)c1
inactive: outcome [1] | outcome [2] | outcome [3] | outcome [4] | outcome [5] | outcome [6] | outcome [7] | outcome [8] | outcome [9] | outcome [10] | outcome [11] | outcome [12] | outcome [13] | outcome [14] | outcome [15] | outcome [16]

CSCCNC(=O)c1ccc(OC2CCN(CCc3ccccc3)CC2)cc1
inactive: outcome [1] | outcome [2] | outcome [3] | outcome [4] | outcome [5] | outcome [7] | outcome [8] | outcome [9] | outcome [10] | outcome [11] | outcome [12] | outcome [13] | outcome [14] | outcome [15] | outcome [16]
active: inhibition [6] 65%

COc1ccc(Nc2nc(NCC3CCCO3)c3ccccc3n2)c(OC)c1 (stereo unspecified)
inactive: outcome [1] | outcome [2] | outcome [3] | outcome [4] | outcome [7] | outcome [8] | outcome [10] | outcome [11] | outcome [12] | outcome [14] | outcome [15] | outcome [16]
active: inhibition [5] 93% | inhibition [6] 50% | inhibition [9] 5.5% | inhibition [13] 41.4%

OCCNc1nc(NCc2ccccc2)c2ccccc2n1
inactive: outcome [1] | outcome [2] | outcome [3] | outcome [4] | outcome [7] | outcome [8] | outcome [9] | outcome [10] | outcome [11] | outcome [12] | outcome [14] | outcome [15] | outcome [16]
active: inhibition [5] 96% | inhibition [6] 61% | inhibition [13] 21.4%

COC(=O)c1ccc(Nc2cc(C)nc3ccccc23)cc1
inactive: outcome [1] | outcome [2] | outcome [3] | outcome [4] | outcome [6] | outcome [7] | outcome [8] | outcome [10] | outcome [11] | outcome [12] | outcome [14] | outcome [15] | outcome [16]
active: inhibition [5] 98% | inhibition [9] 50% | inhibition [13] 19.9%

OCC1(CCc2ccccc2)CCN(Cc2ccc3nsnc3c2)CC1
active: inhibition [5] 83%
inactive: outcome [1] | outcome [2] | outcome [3] | outcome [4] | outcome [6] | outcome [7] | outcome [8] | outcome [9] | outcome [10] | outcome [11] | outcome [12] | outcome [13] | outcome [14] | outcome [15] | outcome [16]

O=C(NCCCN1CCOCC1)c1ccc(NC(=O)C2COc3ccccc3O2)cc1 (stereo unspecified)
inactive: outcome [1] | outcome [2] | outcome [3] | outcome [4] | outcome [5] | outcome [6] | outcome [7] | outcome [8] | outcome [9] | outcome [11] | outcome [12] | outcome [13] | outcome [14] | outcome [15] | outcome [16]
active: activation [10] 49.5%

Cc1c(N)c(C(C)(C)C)cc(C(C)(C)C)c1[N+](=O)[O-]
active: inhibition [5] 92% | inhibition [13] 29.4%
inactive: outcome [1] | outcome [2] | outcome [3] | outcome [4] | outcome [6] | outcome [7] | outcome [8] | outcome [9] | outcome [10] | outcome [11] | outcome [12] | outcome [14] | outcome [15] | outcome [16]

CCCn1c(NCc2ccc(C)o2)nc2ccccc21
inactive: outcome [1] | outcome [2] | outcome [3] | outcome [4] | outcome [6] | outcome [7] | outcome [8] | outcome [9] | outcome [10] | outcome [11] | outcome [12] | outcome [14] | outcome [15] | outcome [16]
active: inhibition [5] 70% | inhibition [13] 30%

CC1(C)CC2CC(C)(CN2C(=O)c2cc(-c3ccc(O)cc3)on2)C1 (stereo unspecified)
inactive: outcome [1] | outcome [2] | outcome [3] | outcome [4] | outcome [6] | outcome [7] | outcome [8] | outcome [9] | outcome [10] | outcome [11] | outcome [12] | outcome [14] | outcome [15] | outcome [16]
active: inhibition [5] 81% | inhibition [13] 31.1%

Cc1ccc(C)c2[nH]c(=O)c(CN(CC3CCCO3)C(=S)NCc3ccco3)cc12 (stereo unspecified)
active: inhibition [5] 79% | inhibition [13] 37.5%
inactive: outcome [1] | outcome [2] | outcome [3] | outcome [4] | outcome [6] | outcome [7] | outcome [8] | outcome [9] | outcome [10] | outcome [11] | outcome [12] | outcome [14] | outcome [15] | outcome [16]

Cc1cc(C)nc(NC(N)=NC2CCCCC2)n1
inactive: outcome [1] | outcome [2] | outcome [3] | outcome [4] | outcome [7] | outcome [8] | outcome [9] | outcome [10] | outcome [11] | outcome [12] | outcome [14] | outcome [15] | outcome [16]
active: inhibition [5] 92% | inhibition [6] 43% | inhibition [13] 21.9%

Cc1cc(-c2sccc2C)nc(-n2cccc2)n1
inactive: outcome [1] | outcome [2] | outcome [3] | outcome [4] | outcome [6] | outcome [7] | outcome [8] | outcome [9] | outcome [10] | outcome [11] | outcome [12] | outcome [13] | outcome [14] | outcome [15] | outcome [16]
active: inhibition [5] 91%

CCOC(=O)c1c(NC(=O)C2CC(Cl)=CCC2C(=O)O)sc2c1CCCCC2 (stereo unspecified)
inactive: outcome [1] | outcome [2] | outcome [3] | outcome [4] | outcome [7] | outcome [8] | outcome [9] | outcome [10] | outcome [11] | outcome [12] | outcome [14] | outcome [15] | outcome [16]
active: inhibition [5] 96% | inhibition [6] 43% | inhibition [13] 31.8%

CN1CCN(c2nc(-c3cccnc3)nc3scc(-c4ccccc4)c23)CC1
inactive: outcome [1] | outcome [2] | outcome [3] | outcome [4] | outcome [5] | outcome [6] | outcome [7] | outcome [8] | outcome [9] | outcome [10] | outcome [11] | outcome [12] | outcome [13] | outcome [14] | outcome [15] | outcome [16]
